Experimental findings from PubChem BioAssay (NCATS) are described below.

Structures are written as SMILES. Values joined by “and” are separate entries in the source; they are usually repeats but may differ in a detail not shown here. Identical values can stand only once. Records with an inconclusive call do not appear. Where a call stands in place of a potency, no number is given. Active and inactive are the calls of the source. Calls come from the whole dose curve; as a rule, active = well fitted inhibition curve with a large enough effect; inconclusive = small, poorly fitted or top-dose-only effect; inactive = no such curve, though single readings can be large or run the other way.
Potency is the fitted concentration of half-maximal effect.

Chain of Nuclear receptor ROR-gamma (Homo sapiens) (P51449 whole entry, looked up): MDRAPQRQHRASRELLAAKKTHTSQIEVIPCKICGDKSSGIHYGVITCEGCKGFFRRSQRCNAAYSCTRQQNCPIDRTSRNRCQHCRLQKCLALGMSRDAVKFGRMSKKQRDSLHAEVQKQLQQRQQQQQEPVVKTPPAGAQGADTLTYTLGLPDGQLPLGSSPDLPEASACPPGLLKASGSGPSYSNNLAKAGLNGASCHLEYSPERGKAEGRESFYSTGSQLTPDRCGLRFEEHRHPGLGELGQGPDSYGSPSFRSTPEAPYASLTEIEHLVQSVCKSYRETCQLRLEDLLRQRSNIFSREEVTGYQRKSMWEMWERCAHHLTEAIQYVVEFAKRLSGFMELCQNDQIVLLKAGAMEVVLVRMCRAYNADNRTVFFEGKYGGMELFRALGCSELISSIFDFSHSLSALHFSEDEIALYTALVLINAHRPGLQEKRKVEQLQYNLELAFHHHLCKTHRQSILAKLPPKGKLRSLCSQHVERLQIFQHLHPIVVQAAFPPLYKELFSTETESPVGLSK

In this assay the target is Nuclear receptor ROR-gamma (Homo sapiens) (UniProt P51449). The assay is described as follows: qHTS assay for small molecule antagonists of the retinoid-related orphan receptor gamma (ROR-gamma) signaling pathway (AID 651802). Note: nearly all actives have a fitted effect of over 60% in size. The settings on record: ROR-gamma antagonist cell reporter assay; series mostly up to 92.2 µM. An excerpt:
National Center for Advancing Translational Sciences [NCATS]
NIH Chemical Genomics Center [NCGC]
National Institutes of Environmental Health Sciences [NIEHS]
National Toxicology Program [NTP]
Nuclear steroid hormone receptors are involved in many biological processes including inflammatory responses, cell proliferation, and apoptosis. Environmental factors or compounds disrupting these nuclear receptor pathways and gene expression may promote susceptibility to immunotoxicants and autoimmune diseases. One important group of these expression factors are the retinoid-related orphan receptors. To assess compounds that may interfere with the retinoid-related orphan receptor gamma (ROR-gamma) transcription factor, a cell-based luciferase assay was used.
The CHO cell-based assay utilizes a TET-inducible ROR expression factor and ROR response element-LUC reporter gene. Reporter activity was induced using doxycycline and measured after 16hr incubation. Luminescence was read using Viewlux (PerkinElmer), where a decrease in reporter activity would show a decrease in luminescence.
1,000 cells in 4 uL/well were dispensed into white wall/solid bottom 1536-well plates using a Multidrop Combi (Thermo Scientific) dispenser. Following transfer of 23 nL compound or DMSO vehicle by a pin tool, the plates were treated with 1 ul doxycycline to induce reporter gene activity. After 16hr incubation at 37C and 5% CO2, 5uL one-glo (promega) was added to each plate and following 30 min incubation at room temperature, luminescence was quantified on a ViewLux (PerkinElmer) plate reader.
(Quantitative high-throughput screening tests each substance at several concentrations.)
`Clc1ccccc1Cl`: the Potency entry is “inactive”. With `CC(C)(C)c1cc(O)ccc1O`, the Potency is 16.8 µM (active) and 29.8 µM (active). As to `C[C@H]1CC[C@@H]2[C@@H](C)[C@H]3[C@H](C[C@H]4[C@@H]5CC=C6CC(O[C@@H]7O[C@H](CO)[C@H](O)[C@H](O[C@@H]8O[C@H](CO)[C@@H](O)[C@H](O)[C@H]8O)[C@H]7O[C@H]7O[C@@H](C)[C@H](O)[C@@H](O)[C@H]7O)CC[C@]6(C)[C@H]5CC[C@]34C)N2C1` (some centres not stated), the Potency was 13.3 µM (active). Turning to `O=[N+]([O-])c1ccccc1`, the Potency entry was “inactive”. As for `ClC=C(Cl)Cl`, the Potency result was “inactive”. The entry for `ClCC1CO1` (configuration not stated) is “inactive”; for `[Cl-].[Cl-].[Hg+2]` it is 1.06 µM (active); for `CCCCCl` it is “inactive”. For `O=C/C=C/c1ccccc1`, the Potency result was “inactive”. To `O=[N+]([O-])c1ccc(F)c([N+](=O)[O-])c1` belongs 33.5 µM (active); to `COc1ccc2c(c1OC)C(=O)OC2C1c2cc3c(cc2CCN1C)OCO3` (configuration not stated), “inactive”. With `[O]=[Cr](=[O])([OH])[O][Cr](=[O])(=[O])[OH]`, the Potency is 33.5 µM (active) and 16.8 µM (active). The entry for `O=C1CCO1` is “inactive”; for `CCOC(=O)c1ccccc1C(=O)OCC` it is “inactive”; for `C[C@]12CCC(=O)C[C@@H]1CC[C@@H]1[C@@H]2CC[C@]2(C)[C@@H](O)CC[C@@H]12` it is 26.6 µM (active). Take `NNC(N)=O`: the Potency entry is “inactive”.

As for `CC(C)CCON=O`, the Potency result was “inactive”.

Regarding `[O]=[Cd]`, the Potency entry was “inactive”. For the molecule `S=C=S`, the Potency entry was “inactive”. The figure for `C[C@H]1CCC[C@H](O)CCCCCc2cc(O)cc(O)c2C(=O)O1` is 42.2 µM (active); for `Oc1cc(Cl)c(Cl)cc1Cl` it is 23.7 µM (active). To `COC1=CC(=O)O[C@@H](/C=C/c2ccccc2)C1` belongs “inactive”; to `ClC(Cl)(Cl)Cl`, “inactive”. The entry for `CCCCCCCCOC(=O)c1ccccc1C(=O)OCCCCCCCC` is “inactive”; for `C=CCN=C=S` it is “inactive”; for `O=C(O)C(Cl)(Cl)Cl` it is “inactive”.

Take `O=CC=O`: the Potency result was “inactive”.
